# Reference: the supplement of paper PMC6555819
# System: RARg homodimer (NR concentration 270 nM)
# Test: PBM binding z-score (relative to random genomic background probes); higher = stronger binding; sequences stand for … in GC…GCGATTGACAGCGTAGAATGAAGG
# Method in brief: (§1)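 Custom Agilent 4×180K protein-binding microarrays carried double-stranded probes. Their 34-nt variable regions held direct-repeat seeds, single-nucleotide variants, half-site ablations and random human genomic background sequences. Arrays were incubated 1 h with ligand-free nuclear receptor dimers in PBS pH 7.4, 2% milk, 0.02% Triton X-100, 1 mM DTT, 0.2 mg/mL BSA and 0.4 mg/ml salmon testes DNA. Antibodies against each partner (one per run) detected binding, and scanned fluorescence was regression-normalized. Binding z-scores use random background probes as reference.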
row,Sequence,PBM binding z-score
1,TCGAGTAGTTTAGGGGCATTCAGAATGGCGTCGA,-0.0825
2,GTACCAAGGTGAATAGGTCGTCGATGAGTAGGCG,1.67
3,CTCGAAAGGACGGTTGAGGTGAGTATACGGATAA,0.541
4,GGAACGAGGGCAAGGTGATAGCAGAGTTTGATGG,2.2
5,TAGCCTAGGTCATGCGGGCCATTATAGTGTCGGC,4.28
6,GCTCGGAGGACAAGCTCAGAGCTTTGTCCGTAGA,0.0982
7,GCAGACAGGTGAAACGCAGGTAAATCAGGGTGGC,-0.0582
8,GCTTGTAGATCAAGGTTAAGAAAGACTAAGCTAA,0.229
9,AGTCAAAGTTCACTAGGTAACGTGAGATTCAGCT,5.55
10,CTACCGAGGTGAACAAGGTCGTTGATTACTATTC,1.74
11,CAAACTAGGTCAAGGTCAATGTCGGTTTGTGCCA,6.81
12,TCTCGGAGGACACGACAGGTCAGAGCTCGACATC,3.16
13,TAGCCTAGGTCATTGGGCGAGTATAGTACGCATC,4.01
14,GCTAGTTGGTCAGTAAAACGTCACACACCGGTCG,0.216
15,CTGACTGGGGCAAAGGTTACCATACTCAGTACGA,2.21
16,CCTTACGGGTCACTCCAGCTTATAGCATCGGAGT,4.22
17,GCATATAGGTAATACAAGGTGAACGTCCGATTGT,0.716
18,ACTCGGAGGACAAAGGCCAGAGCTACGCCAGTGA,1.26

# System: RXRa DBDmut IVT, anti-RXR (DBD mutation: RXRa K156A/R161A, NR concentration 90 nM)
# Test: as above
# Method in brief: as §1
row,Sequence,PBM binding z-score
1,GTTACAGGGTCAGCTAGAGGCCAGAGTATGGAAA,1.4
2,TCTTATAGGTAAAGGTGAAAGTCGAACGATATGA,1.1
3,AGAACGAGGGCACGCAGAGTTGATAGCAGAGTAG,2.14
4,CGAGCTAGGTCATCCAGGACAGTGAATACATTGA,1.97
5,CGTCCAAGGTCAGAGGTCAGTGAAGAGATGACGG,2.66
6,TCATATAGGTAAATGCTAGGTCAAAGTCCGATCT,1.72
7,CAGCCTAGGTCACGGCCAGTATAGGAGGAACGTT,1.1
8,TGTCAAAGTTCAAAGGTAACGTTAGTATCCACAC,4.32
9,TCTTGTAGATCAAAGGTTAGGAAAGCCGAAGCCT,0.579
10,CGTCCAAGGTCAAGTTCAGTGAAAGAGACTCGAA,4.31
11,CAAACTAGGTAACGAAAGGTCAAAGTCGAATGAC,1.05
12,CCTAGCAGGCCAGGGTTACTCAAGCATTTCGCTT,-0.596
13,GTACCAAGGTGAATAGGTCGTTGCTGAGTAGGCG,-0.0766
14,ACTTACGGGTCACCGAGGTTATAGCACGCGTATA,2.78
15,GCTGCTAGGTCAAATGATGGTCAGCTAAAGCTCG,1.89
16,AATACAGGGTCACTCGGCCAGAGTAGGTACGAAT,3.27
17,TAGCCTAGGTTAGATCGGGCCAGTATACGCTATA,-0.662
18,TCATATAGGTAATACATGTGAAAGTCGGCATCTA,1.57
19,ATACCAGGGTGATCGTGAGGTCGTTGATACTAAC,0.415
20,CCTATTAGTTGACCATAAGGGCATCCGAAGCTCG,0.721

row,Sequence,PBM binding z-score
1,CGTACAAGGTCAATGCTAGGTCAGTGAAAGCATT,3.82
2,TCTGCTAGGTCAGTTCGTCAGCTAACGAGCTGCC,0.634
3,TCGAGTAGTTTAGGGGCATTCAGAATGGCGTCGA,0.68
4,GTACCAAGGTGAATAGGTCGTCGATGAGTAGGCG,-0.36
5,CTCGAAAGGACGGTTGAGGTGAGTATACGGATAA,-0.024
6,GGAACGAGGGCAAGGTGATAGCAGAGTTTGATGG,1.62
7,TAGCCTAGGTCATGCGGGCCATTATAGTGTCGGC,1.05
8,GCTCGGAGGACAAGCTCAGAGCTTTGTCCGTAGA,-0.613
9,GCAGACAGGTGAAACGCAGGTAAATCAGGGTGGC,-0.477
10,GCTTGTAGATCAAGGTTAAGAAAGACTAAGCTAA,-0.146
11,AGTCAAAGTTCACTAGGTAACGTGAGATTCAGCT,3.83
12,CTACCGAGGTGAACAAGGTCGTTGATTACTATTC,1.74
13,CAAACTAGGTCAAGGTCAATGTCGGTTTGTGCCA,2.94
14,TCTCGGAGGACACGACAGGTCAGAGCTCGACATC,0.685
15,TAGCCTAGGTCATTGGGCGAGTATAGTACGCATC,1.2
16,GCTAGTTGGTCAGTAAAACGTCACACACCGGTCG,-0.207
17,CTGACTGGGGCAAAGGTTACCATACTCAGTACGA,0.587
18,CCTTACGGGTCACTCCAGCTTATAGCATCGGAGT,1.69
19,GCATATAGGTAATACAAGGTGAACGTCCGATTGT,0.418
20,ACTCGGAGGACAAAGGCCAGAGCTACGCCAGTGA,0.472

# System: RXRa homodimer (NR concentration 180 nM)
# Test: as above
# Method in brief: as §1
row,Sequence,PBM binding z-score
1,GTTACAGGGTCAGCTAGAGGCCAGAGTATGGAAA,4.47
2,TCTTATAGGTAAAGGTGAAAGTCGAACGATATGA,2.43
3,AGAACGAGGGCACGCAGAGTTGATAGCAGAGTAG,1.73
4,CGAGCTAGGTCATCCAGGACAGTGAATACATTGA,2.89
5,CGTCCAAGGTCAGAGGTCAGTGAAGAGATGACGG,7.78
6,TCATATAGGTAAATGCTAGGTCAAAGTCCGATCT,2
7,CAGCCTAGGTCACGGCCAGTATAGGAGGAACGTT,4.43
8,TGTCAAAGTTCAAAGGTAACGTTAGTATCCACAC,7.81
9,TCTTGTAGATCAAAGGTTAGGAAAGCCGAAGCCT,2.08
10,CGTCCAAGGTCAAGTTCAGTGAAAGAGACTCGAA,6.26
11,CAAACTAGGTAACGAAAGGTCAAAGTCGAATGAC,6.35
12,CCTAGCAGGCCAGGGTTACTCAAGCATTTCGCTT,0.113
13,GTACCAAGGTGAATAGGTCGTTGCTGAGTAGGCG,1.53
14,ACTTACGGGTCACCGAGGTTATAGCACGCGTATA,7.33
15,GCTGCTAGGTCAAATGATGGTCAGCTAAAGCTCG,3.09
16,AATACAGGGTCACTCGGCCAGAGTAGGTACGAAT,5.63
17,TAGCCTAGGTTAGATCGGGCCAGTATACGCTATA,-0.141
18,TCATATAGGTAATACATGTGAAAGTCGGCATCTA,1.14
19,ATACCAGGGTGATCGTGAGGTCGTTGATACTAAC,1.78
20,CCTATTAGTTGACCATAAGGGCATCCGAAGCTCG,0.568

row,Sequence,PBM binding z-score
1,CGTACAAGGTCAATGCTAGGTCAGTGAAAGCATT,6.04
2,TCTGCTAGGTCAGTTCGTCAGCTAACGAGCTGCC,0.516
3,TCGAGTAGTTTAGGGGCATTCAGAATGGCGTCGA,0.467
4,GTACCAAGGTGAATAGGTCGTCGATGAGTAGGCG,2.1
5,CTCGAAAGGACGGTTGAGGTGAGTATACGGATAA,0.139
6,GGAACGAGGGCAAGGTGATAGCAGAGTTTGATGG,0.928
7,TAGCCTAGGTCATGCGGGCCATTATAGTGTCGGC,3.23
8,GCTCGGAGGACAAGCTCAGAGCTTTGTCCGTAGA,-1.03
9,GCAGACAGGTGAAACGCAGGTAAATCAGGGTGGC,0.544
10,GCTTGTAGATCAAGGTTAAGAAAGACTAAGCTAA,0.904
11,AGTCAAAGTTCACTAGGTAACGTGAGATTCAGCT,3.61
12,CTACCGAGGTGAACAAGGTCGTTGATTACTATTC,2.4
13,CAAACTAGGTCAAGGTCAATGTCGGTTTGTGCCA,5.18
14,TCTCGGAGGACACGACAGGTCAGAGCTCGACATC,1.41
15,TAGCCTAGGTCATTGGGCGAGTATAGTACGCATC,2.88
16,GCTAGTTGGTCAGTAAAACGTCACACACCGGTCG,-0.264
17,CTGACTGGGGCAAAGGTTACCATACTCAGTACGA,4.06
18,CCTTACGGGTCACTCCAGCTTATAGCATCGGAGT,3.9
19,GCATATAGGTAATACAAGGTGAACGTCCGATTGT,0.745
20,ACTCGGAGGACAAAGGCCAGAGCTACGCCAGTGA,-0.212
